From the supplement of paper PMC6953052 come the findings set out here.

Each structure is given as a SMILES string. Where “and” joins values, the source holds several entries; their conditions need not be identical. Equal entries are not always repeated. The full ranking holds about 1,700 compounds; the median of “fraction of GFP-LC3-positive cells (≥5 vesicles/cell)” is about 0.058, and the highest 2% start at about 0.59. For the sample, the highest values were picked, then their nearest neighbours and some compounds at random.

The experiment has as its system CbCln3 +/+ GFP-LC3 cerebellar neuronal cells. As to the kind of experiment: fraction of GFP-LC3-positive cells (≥5 vesicles/cell); higher = more autophagosome accumulation. Put shortly:
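Wild-type or mutant CbCln3 cerebellar cells stably expressing GFP-LC3 were plated at 2 × 10^3 per well in 384-well plates and received ~50 nL of compound in DMSO by pin transfer, in duplicate, for 24 h at 33 °C. Hoechst 33342 and LysoTracker Red were added for the last 30 min, after which cells were fixed in 3.2% PFA and three fields per well were imaged at 10×. CellProfiler counted GFP-LC3 vesicles per cell, and out-of-focus images were excluded. The reported value is the fraction of cells reaching a vesicle-count cutoff of 5 or more, averaged over duplicates.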
For the compound `COc1ccc2cc1Oc1ccc(cc1)C[C@H]1c3cc(c(OC)cc3CCN1C)Oc1c(OC)c(OC)cc3c1[C@H](C2)N(C)CC3` [Tetrandrine], the “fraction of GFP-LC3-positive cells” value is 0.0783.
For the compound `C=C(C)[C@@H]1CC[C@]2(C(=O)O)CC[C@]3(C)[C@H](CC[C@@H]4[C@@]5(C)CC[C@H](O)C(C)(C)[C@@H]5CC[C@]43C)[C@@H]12` [Betulinic acid], the “fraction of GFP-LC3-positive cells” value was determined as 0.0563.
With `Cc1ccsc1/C=C/C1=NCCCN1C.O=C(O)C(O)C(O)C(=O)O` [Morantel tartrate] the figure was 0.0668.
As to `CCN(CC)C(=S)SSC(=S)N(CC)CC` [Disulfiram], the “fraction of GFP-LC3-positive cells” value worked out at 0.687.
Consider `O=C(O)CCC(=O)c1ccc(-c2ccccc2)cc1` [Fenbufen], for which the “fraction of GFP-LC3-positive cells” value came to 0.0751.
As for `CC[C@]1(O)C[C@@H]2CN(CCc3c([nH]c4ccccc34)[C@@](C(=O)OC)(c3cc4c(cc3OC)N(C)[C@H]3[C@@](O)(C(=O)OC)[C@H](OC(C)=O)[C@]5(CC)C=CCN6CC[C@]43[C@@H]65)C2)C1.O=S(=O)(O)O` [vinblastine], the “fraction of GFP-LC3-positive cells” value is 0.691.
On to `CCCCCCCC/C=C\CCCCCCCC(=O)OC[C@@H](O)COP(=O)(O)O`, for which the “fraction of GFP-LC3-positive cells” value was determined as 0.039.
On to `CCCCCCCC/C=C\CCCCCCCC(=O)OC[C@@H](O)COP(=O)(O)O` [Lysophosphatidic acid], for which the “fraction of GFP-LC3-positive cells” value came to 0.0399.
Next, `COc1cc2nc(N3CCN(C(=O)C4CCCO4)CC3)nc(N)c2cc1OC.Cl` (stereo not drawn) [Terazosin hydrochloride]: 0.0471.
`COc1cc2nc(N3CCN(C(=O)c4ccco4)CC3)nc(N)c2cc1OC.Cl` [Prazosin hydrochloride]: the “fraction of GFP-LC3-positive cells” value is 0.156.
Next, `COc1cc2nc(N3CCN(C(=O)c4ccco4)CC3)nc(N)c2cc1OC` [prazocin]: 0.899; `C[C@]12CC[C@@H]3c4ccc(O)cc4CC[C@H]3[C@@H]1CCC2=O` [Estrone]: 0.0194; `CC(C)=CC[C@@H](O)C1=CC(=O)c2c(O)ccc(O)c2C1=O` [Shikonin]: 0.7.
In the case of `CC/C=C\C/C=C\C/C=C\C/C=C\C/C=C\CCCC(=O)O`, the “fraction of GFP-LC3-positive cells” value came out at 0.047.
Take `CC/C=C\C/C=C\C/C=C\C/C=C\C/C=C\CCCC(=O)O` [Eicosapentaenoic acid (20:5 n-3)]: the “fraction of GFP-LC3-positive cells” value turned out to be 0.0669.
With `Clc1ccc(C(Cn2ccnc2)OCc2csc3c(Cl)cccc23)c(Cl)c1.O=[N+]([O-])O` (stereo not drawn) [Sertaconazole nitrate], the “fraction of GFP-LC3-positive cells” value turned out to be 0.0474.
On to `O=C(O)c1cc(N(Cc2ccccc2O)Cc2cc(O)ccc2O)ccc1O`, for which the “fraction of GFP-LC3-positive cells” value was 0.0412.
For the compound `O=C(O)c1cc(N(Cc2ccccc2O)Cc2cc(O)ccc2O)ccc1O` [Lavendustin A], the “fraction of GFP-LC3-positive cells” value came out at 0.0834.
Regarding `CCCCNc1c(C(=O)OCC)c(C)nc2c1cnn2CC.Cl` [Tracazolate hydrochloride], the “fraction of GFP-LC3-positive cells” value came out at 0.0505.
With `Cc1c(OCC(F)(F)F)ccnc1CS(=O)c1nc2ccccc2[nH]1` (stereo not drawn) [Lansoprazole], the “fraction of GFP-LC3-positive cells” value came out at 0.0343.
Consider `COC1=CC(=O)C[C@@H](C)[C@]12Oc1c(Cl)c(OC)cc(OC)c1C2=O` [Griseofulvin], for which the “fraction of GFP-LC3-positive cells” value turned out to be 0.172.
With `Cc1ncc(C[n+]2csc(CCO)c2C)c(N)n1.Cl.[Cl-]` [Thiamine hydrochloride], the “fraction of GFP-LC3-positive cells” value is 0.0725.
Next, `CC[C@H](C)C(=O)O[C@H]1C[C@@H](C)C=C2C=C[C@H](C)[C@H](CC[C@@H]3C[C@@H](O)CC(=O)O3)[C@H]21` [Mevinolin (lovastatin)]: 0.203.
Regarding `CC(C)(Oc1ccc(C2CC2(Cl)Cl)cc1)C(=O)O` (stereo not drawn) [Ciprofibrate], the “fraction of GFP-LC3-positive cells” value was 0.0359.
With `CCN(CC)C(=O)N1CCN(C)CC1.O=C(O)CC(O)(CC(=O)O)C(=O)O` [Diethylcarbamazine citrate] the figure was 0.0418; with `CC(=O)O[C@H]1C(=O)[C@@]2(C)C([C@H](OC(=O)c3ccccc3)[C@]3(O)C[C@H](OC(=O)[C@H](O)[C@@H](NC(=O)c4ccccc4)c4ccccc4)C(C)=C1C3(C)C)[C@]1(OC(C)=O)CO[C@@H]1C[C@@H]2O` (stereo partly drawn) [taxol =paclitaxel], 0.536.
With `CC(=O)O[C@H]1C(=O)[C@@]2(C)[C@H]([C@H](OC(=O)c3ccccc3)[C@]3(O)C[C@H](OC(=O)[C@H](O)[C@@H](NC(=O)c4ccccc4)c4ccccc4)C(C)=C1C3(C)C)[C@]1(OC(C)=O)CO[C@@H]1C[C@@H]2O` [Paclitaxel] the figure was 0.642.
Turning to `CS(=O)c1ccc(-c2nc(-c3ccc(F)cc3)c(-c3ccncc3)[nH]2)cc1` (stereo not drawn), the “fraction of GFP-LC3-positive cells” value is 0.023.
`Cc1cnc(C(=O)NCCc2ccc(S(=O)(=O)NC(=O)NC3CCCCC3)cc2)cn1` [Glipizide]: the “fraction of GFP-LC3-positive cells” value was 0.057.
With `CCOC(=O)n1ccn(C)c1=S` [Carbimazole], the “fraction of GFP-LC3-positive cells” value was determined as 0.0518.
For `N=C(N)NCC1COC2(CCCCC2)O1.N=C(N)NCC1COC2(CCCCC2)O1.O=S(=O)(O)O` (stereo not drawn) [Guanadrel sulfate], the “fraction of GFP-LC3-positive cells” value stood at 0.041.
Regarding `CC/C=C/C/C=C/C/C=C/CCCCCCCCCC(=O)O` [Eicosatrienoic acid (20:3 N-3)], the “fraction of GFP-LC3-positive cells” value worked out at 0.0456.
As to `CCCCC/C=C/C/C=C/CCCCCCCCCCCC(=O)O` [13(Z),16(Z)-Docosadienoic acid], the “fraction of GFP-LC3-positive cells” value is 0.0709.
`CC(=O)OCC(=O)[C@@]1(OC(C)=O)[C@@H](C)C[C@H]2[C@@H]3C[C@H](F)C4=CC(=O)C=C[C@]4(C)[C@@]3(F)[C@@H](O)C[C@@]21C` [Diflorasone Diacetate]: the “fraction of GFP-LC3-positive cells” value came out at 0.085.
As for `O=C1Cc2c([nH]c3ccc(Br)cc23)-c2ccccc2N1`, the “fraction of GFP-LC3-positive cells” value turned out to be 0.0413.
Regarding `CCCNC(=O)[C@H]1O[C@@H]1C(=O)N[C@H](C(=O)N1CCC[C@H]1C(=O)OC)C(C)CC` (stereo partly drawn), the “fraction of GFP-LC3-positive cells” value was 0.399 and 0.352.
For the compound `CNCCC(Oc1ccccc1OC)c1ccccc1.Cl` (stereo not drawn) [Nisoxetine hydrochloride], the “fraction of GFP-LC3-positive cells” value was found to be 0.0525.
In the case of `C[C@@H](O)[C@H]1C(=O)N2C(C(=O)O)=C(S[C@@H]3CN[C@H](C(=O)N(C)C)C3)[C@H](C)[C@H]12` [Meropenem], the “fraction of GFP-LC3-positive cells” value was 0.0612.
As for `Nc1ccc(C(=O)NCC(=O)O)cc1` [Aminohippuric acid], the “fraction of GFP-LC3-positive cells” value was found to be 0.0809.
As for `COc1ccc(Cl)cc1C(=O)NCCc1ccc(S(=O)(=O)NC(=O)NC2CCCCC2)cc1`, the “fraction of GFP-LC3-positive cells” value stood at 0.0797.
As for `CC(C)Cc1ccc([C@H](C)C(=O)O)cc1` [S-(+)-ibuprofen], the “fraction of GFP-LC3-positive cells” value is 0.0447.
On to `O=[N+]([O-])c1cccc2c(Br)n[nH]c12` [Bromo-7-nitroindazole [3-Bromo-7-nitroindazole]], for which the “fraction of GFP-LC3-positive cells” value was 0.0548.
In the case of `C1COC(NC(C2CC2)C2CC2)=N1.C1COC(NC(C2CC2)C2CC2)=N1.O=C(O)/C=C/C(=O)O` [Rilmenidine hemifumarate], the “fraction of GFP-LC3-positive cells” value amounted to 0.0609.
